The whole screen tested about 3,200 compounds, of which about 2,900 (91%) were called active.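 Rule for the calls: active = fitted half-maximal effect concentration at most a set number of log units above the top dose; inactive = fitted half-maximal concentration further above the top dose.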 The set was probably picked from earlier hits. The list shows a part of the results. Measured potencies and affinities stand elsewhere.

A short description of the assay: growth inhibition of control SK(-) GAS strain, dose response, counter-screen for streptokinase expression inhibitor project, luminescence, kanamycin, BacTiterGlo, confirmation (AID 1900). The settings on record: SK(-)GAS Streptococcus pyogenes + kanamycin, BacTiterGlo viability, 6 h; at 15 µM (top of the series). Background: The purpose of a counterscreen is to sort out artefacts and off-target activity.
Take `O=C(Nc1cccc(-c2nc3ccccc3[nH]2)c1)c1ccc(C(=O)Nc2cccc(-c3nc4ccccc4[nH]3)c2)cc1`: the activity change, negative = inhibition is -32.9% (active).
Consider `COc1cccc2sc(Nc3nnc(-c4ccccc4Cl)o3)nc12`, for which the activity change, negative = inhibition is -41.8% (active).
To `CC(C)(C)c1csc(NNC(=O)c2ccc(Br)cc2)n1` belongs -78.7% (active); to `O=C(Nc1ccccc1Sc1ccccc1)c1ccccc1F`, -63% (active); to `FC(F)Oc1ccccc1C1CC(c2ccc(Br)s2)Nc2ncnn21` (configuration not stated), -52.4% (active).
The figure for `COc1ccccc1N=c1oc2cc(O)ccc2cc1C(N)=O` is -48.9% (active); for `N#C/C(=C\c1ccc(/C=C(/C#N)c2nn(CCO)c(N)c2C#N)cc1)c1nn(CCO)c(N)c1C#N` it is -56% (active).
